Reference: the supplement of paper PMC11732987, “Enantioselective OTUD7B fragment discovery through chemoproteomics screening and high-throughput optimisation” (Communications Chemistry, 2025)

Tests used:
Test in all cases: log2 ratio of Biotin-Ahx-Ub-VS probe labelling (fragment/DMSO); higher = less target engagement (more negative = stronger competition), active = hit call of the paper (q ≤ 0.05, log2 ratio ≤ -1)
Conditions in all cases: compound concentration: 200 uM; treatment time: 3 h
USP34 = USP34 (UniProt Q70CQ2)
USP34, sequence (Q70CQ2 whole entry, the tested form may be a part): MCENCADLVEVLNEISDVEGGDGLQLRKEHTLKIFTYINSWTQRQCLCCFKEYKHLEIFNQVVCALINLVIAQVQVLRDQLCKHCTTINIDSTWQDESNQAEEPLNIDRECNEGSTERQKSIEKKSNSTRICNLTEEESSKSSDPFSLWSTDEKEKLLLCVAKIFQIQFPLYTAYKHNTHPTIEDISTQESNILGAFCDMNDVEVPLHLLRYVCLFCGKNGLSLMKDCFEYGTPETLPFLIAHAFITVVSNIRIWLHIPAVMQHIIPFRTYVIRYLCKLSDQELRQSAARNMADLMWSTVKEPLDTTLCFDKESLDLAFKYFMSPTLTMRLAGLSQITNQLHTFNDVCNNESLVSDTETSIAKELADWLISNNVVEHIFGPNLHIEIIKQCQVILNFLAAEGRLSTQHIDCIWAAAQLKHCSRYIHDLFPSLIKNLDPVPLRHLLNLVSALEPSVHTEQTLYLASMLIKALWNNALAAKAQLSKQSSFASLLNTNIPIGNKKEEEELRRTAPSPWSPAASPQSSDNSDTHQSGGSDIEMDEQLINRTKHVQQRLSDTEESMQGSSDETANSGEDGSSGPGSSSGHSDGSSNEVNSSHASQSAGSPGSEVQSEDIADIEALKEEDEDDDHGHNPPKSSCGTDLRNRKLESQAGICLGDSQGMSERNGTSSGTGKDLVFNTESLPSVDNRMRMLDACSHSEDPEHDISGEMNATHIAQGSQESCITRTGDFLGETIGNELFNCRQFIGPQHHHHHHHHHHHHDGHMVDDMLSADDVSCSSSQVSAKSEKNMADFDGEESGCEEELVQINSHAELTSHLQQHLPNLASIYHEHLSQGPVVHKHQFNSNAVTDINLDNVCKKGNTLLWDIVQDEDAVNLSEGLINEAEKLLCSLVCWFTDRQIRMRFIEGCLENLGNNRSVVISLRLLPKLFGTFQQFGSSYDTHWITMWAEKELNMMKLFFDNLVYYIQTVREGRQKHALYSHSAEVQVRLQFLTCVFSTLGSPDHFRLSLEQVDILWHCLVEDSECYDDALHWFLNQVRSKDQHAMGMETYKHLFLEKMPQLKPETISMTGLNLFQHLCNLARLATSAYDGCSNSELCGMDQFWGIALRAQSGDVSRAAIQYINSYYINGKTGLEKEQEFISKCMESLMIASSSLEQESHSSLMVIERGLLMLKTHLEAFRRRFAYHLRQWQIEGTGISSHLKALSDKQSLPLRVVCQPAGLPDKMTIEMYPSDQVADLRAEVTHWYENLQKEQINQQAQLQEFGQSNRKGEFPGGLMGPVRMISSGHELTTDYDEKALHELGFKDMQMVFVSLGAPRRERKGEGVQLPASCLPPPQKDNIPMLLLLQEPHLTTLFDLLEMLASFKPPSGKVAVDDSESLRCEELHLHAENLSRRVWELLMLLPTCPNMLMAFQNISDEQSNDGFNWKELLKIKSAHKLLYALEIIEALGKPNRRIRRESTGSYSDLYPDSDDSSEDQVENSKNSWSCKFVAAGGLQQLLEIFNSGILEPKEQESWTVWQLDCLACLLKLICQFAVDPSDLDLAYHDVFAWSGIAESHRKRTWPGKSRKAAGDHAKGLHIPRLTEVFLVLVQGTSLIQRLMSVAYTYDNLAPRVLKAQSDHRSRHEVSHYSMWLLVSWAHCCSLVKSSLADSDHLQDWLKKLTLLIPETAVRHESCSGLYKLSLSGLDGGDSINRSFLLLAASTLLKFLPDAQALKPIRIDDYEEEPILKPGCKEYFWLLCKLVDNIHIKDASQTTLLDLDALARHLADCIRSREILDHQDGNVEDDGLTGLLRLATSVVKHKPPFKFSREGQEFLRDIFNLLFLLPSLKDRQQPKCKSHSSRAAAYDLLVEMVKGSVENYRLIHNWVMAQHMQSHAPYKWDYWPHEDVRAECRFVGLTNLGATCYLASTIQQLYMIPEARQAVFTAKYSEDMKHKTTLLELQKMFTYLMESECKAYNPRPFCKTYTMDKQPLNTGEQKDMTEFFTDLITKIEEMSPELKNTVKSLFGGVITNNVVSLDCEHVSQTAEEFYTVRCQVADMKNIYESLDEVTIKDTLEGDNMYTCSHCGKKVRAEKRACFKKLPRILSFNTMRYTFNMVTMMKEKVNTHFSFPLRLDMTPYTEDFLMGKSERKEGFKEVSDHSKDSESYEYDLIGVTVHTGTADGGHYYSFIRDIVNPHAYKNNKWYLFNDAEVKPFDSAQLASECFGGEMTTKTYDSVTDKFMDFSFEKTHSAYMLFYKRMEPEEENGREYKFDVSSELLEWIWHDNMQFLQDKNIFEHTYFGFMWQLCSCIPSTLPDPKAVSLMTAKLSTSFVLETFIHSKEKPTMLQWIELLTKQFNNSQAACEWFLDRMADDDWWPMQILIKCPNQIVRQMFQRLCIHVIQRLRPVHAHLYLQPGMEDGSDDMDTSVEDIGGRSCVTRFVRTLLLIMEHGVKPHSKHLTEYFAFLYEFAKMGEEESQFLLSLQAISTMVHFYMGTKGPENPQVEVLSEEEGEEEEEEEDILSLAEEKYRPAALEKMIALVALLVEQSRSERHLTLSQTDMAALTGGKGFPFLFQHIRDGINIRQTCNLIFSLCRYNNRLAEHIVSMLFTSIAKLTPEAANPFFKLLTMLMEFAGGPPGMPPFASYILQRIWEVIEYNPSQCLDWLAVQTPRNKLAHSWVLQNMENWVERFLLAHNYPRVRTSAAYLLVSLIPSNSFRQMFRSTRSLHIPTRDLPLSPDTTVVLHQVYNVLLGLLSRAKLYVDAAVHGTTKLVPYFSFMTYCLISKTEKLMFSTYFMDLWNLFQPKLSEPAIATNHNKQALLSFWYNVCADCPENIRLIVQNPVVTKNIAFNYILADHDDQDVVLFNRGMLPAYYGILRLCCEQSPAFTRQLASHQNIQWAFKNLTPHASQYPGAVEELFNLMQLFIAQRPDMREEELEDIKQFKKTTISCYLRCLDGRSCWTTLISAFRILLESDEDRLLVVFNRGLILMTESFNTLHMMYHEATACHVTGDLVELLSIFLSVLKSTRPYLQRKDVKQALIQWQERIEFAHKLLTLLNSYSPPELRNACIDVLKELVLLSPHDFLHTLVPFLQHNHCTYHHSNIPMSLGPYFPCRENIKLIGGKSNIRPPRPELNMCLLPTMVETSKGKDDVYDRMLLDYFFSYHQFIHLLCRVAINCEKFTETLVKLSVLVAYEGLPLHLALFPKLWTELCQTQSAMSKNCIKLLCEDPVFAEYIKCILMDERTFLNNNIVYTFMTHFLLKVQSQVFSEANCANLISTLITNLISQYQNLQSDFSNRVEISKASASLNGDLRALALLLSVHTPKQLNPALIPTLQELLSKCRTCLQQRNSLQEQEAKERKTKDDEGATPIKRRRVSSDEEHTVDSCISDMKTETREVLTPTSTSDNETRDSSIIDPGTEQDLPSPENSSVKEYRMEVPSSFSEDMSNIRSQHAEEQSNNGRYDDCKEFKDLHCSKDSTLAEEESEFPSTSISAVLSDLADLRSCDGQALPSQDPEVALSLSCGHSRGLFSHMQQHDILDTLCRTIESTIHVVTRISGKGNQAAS
Method in brief: (§1)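 HEK293T lysate, 495 µg per sample in Tris/CHAPS/IGEPAL buffer with protease inhibitors, was treated in triplicate with fragment at 200 µM or vehicle for 3 h and then with Biotin-Ahx-Ub-VS at 0.5 µM final for 1 h. Labelled DUBs were NeutrAvidin-enriched, digested with LysC and trypsin, and run by diaPASEF LC-MS/MS. Spectronaut label-free quantities were global-median-normalised, and values are average log2 fragment/vehicle ratios by unpaired t-test on proteins with ≥2 unique peptides.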

USP36 = target: T1, USP36 (UniProt Q9P275)
T1 sequence (whole entry): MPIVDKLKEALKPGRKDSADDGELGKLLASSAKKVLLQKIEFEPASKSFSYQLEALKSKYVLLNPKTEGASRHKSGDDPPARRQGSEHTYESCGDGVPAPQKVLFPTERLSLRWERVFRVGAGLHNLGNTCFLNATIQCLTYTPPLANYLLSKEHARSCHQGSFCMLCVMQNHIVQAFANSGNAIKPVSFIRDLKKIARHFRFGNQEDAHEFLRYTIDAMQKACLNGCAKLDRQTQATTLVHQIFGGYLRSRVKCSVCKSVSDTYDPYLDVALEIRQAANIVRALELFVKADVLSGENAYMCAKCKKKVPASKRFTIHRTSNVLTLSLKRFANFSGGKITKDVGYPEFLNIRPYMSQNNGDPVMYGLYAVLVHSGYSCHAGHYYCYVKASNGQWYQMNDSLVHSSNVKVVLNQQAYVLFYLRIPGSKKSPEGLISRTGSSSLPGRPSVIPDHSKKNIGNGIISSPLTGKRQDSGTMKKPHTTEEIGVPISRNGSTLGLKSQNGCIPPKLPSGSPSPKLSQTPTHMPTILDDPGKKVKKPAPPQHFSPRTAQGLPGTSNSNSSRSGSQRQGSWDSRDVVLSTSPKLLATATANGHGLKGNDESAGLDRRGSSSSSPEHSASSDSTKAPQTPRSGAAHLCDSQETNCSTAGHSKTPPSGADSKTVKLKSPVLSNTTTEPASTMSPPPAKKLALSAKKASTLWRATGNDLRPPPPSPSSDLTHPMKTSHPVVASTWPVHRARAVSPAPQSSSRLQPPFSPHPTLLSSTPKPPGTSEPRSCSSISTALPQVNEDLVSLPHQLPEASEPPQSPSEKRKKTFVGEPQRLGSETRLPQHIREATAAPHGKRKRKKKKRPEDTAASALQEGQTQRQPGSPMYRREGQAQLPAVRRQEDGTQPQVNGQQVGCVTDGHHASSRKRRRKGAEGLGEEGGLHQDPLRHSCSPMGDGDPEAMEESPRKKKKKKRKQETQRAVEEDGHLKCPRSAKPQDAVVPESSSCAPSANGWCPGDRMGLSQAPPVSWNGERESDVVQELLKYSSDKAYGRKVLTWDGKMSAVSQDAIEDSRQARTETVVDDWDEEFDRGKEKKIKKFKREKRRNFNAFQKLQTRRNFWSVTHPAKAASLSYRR
Method in brief: as §1

USP38 = target: T2, USP38 (UniProt Q8NB14)
T2 sequence (whole entry): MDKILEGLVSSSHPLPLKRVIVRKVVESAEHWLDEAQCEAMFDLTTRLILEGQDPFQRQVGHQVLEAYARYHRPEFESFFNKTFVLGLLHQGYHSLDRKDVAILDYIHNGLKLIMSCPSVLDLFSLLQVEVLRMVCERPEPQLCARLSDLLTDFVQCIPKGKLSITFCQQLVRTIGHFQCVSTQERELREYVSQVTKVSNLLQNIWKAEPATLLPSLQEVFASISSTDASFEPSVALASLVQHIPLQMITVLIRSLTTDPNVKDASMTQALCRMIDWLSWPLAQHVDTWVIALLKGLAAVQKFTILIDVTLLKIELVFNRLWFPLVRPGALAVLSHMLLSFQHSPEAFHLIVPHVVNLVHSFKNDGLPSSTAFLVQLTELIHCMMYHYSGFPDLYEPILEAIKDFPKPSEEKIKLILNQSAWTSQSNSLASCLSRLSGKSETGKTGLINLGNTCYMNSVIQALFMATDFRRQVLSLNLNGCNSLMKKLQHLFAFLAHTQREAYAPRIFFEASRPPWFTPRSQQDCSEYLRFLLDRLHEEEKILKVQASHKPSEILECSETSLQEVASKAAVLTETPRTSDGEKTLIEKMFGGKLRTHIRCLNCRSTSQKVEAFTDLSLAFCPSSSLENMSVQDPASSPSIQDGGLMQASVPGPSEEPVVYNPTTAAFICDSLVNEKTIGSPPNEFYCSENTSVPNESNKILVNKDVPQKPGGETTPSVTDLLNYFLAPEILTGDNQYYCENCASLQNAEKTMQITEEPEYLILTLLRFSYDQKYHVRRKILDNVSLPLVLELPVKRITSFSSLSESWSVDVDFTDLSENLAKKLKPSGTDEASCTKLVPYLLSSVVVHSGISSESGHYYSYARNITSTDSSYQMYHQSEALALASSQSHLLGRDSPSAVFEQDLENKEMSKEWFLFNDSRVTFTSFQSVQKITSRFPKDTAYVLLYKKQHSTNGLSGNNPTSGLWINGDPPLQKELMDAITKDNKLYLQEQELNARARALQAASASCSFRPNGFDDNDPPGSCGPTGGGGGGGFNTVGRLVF
Method in brief: as §1

USP39 = target: T3, USP39 (UniProt Q53GS9)
T3 sequence (whole entry): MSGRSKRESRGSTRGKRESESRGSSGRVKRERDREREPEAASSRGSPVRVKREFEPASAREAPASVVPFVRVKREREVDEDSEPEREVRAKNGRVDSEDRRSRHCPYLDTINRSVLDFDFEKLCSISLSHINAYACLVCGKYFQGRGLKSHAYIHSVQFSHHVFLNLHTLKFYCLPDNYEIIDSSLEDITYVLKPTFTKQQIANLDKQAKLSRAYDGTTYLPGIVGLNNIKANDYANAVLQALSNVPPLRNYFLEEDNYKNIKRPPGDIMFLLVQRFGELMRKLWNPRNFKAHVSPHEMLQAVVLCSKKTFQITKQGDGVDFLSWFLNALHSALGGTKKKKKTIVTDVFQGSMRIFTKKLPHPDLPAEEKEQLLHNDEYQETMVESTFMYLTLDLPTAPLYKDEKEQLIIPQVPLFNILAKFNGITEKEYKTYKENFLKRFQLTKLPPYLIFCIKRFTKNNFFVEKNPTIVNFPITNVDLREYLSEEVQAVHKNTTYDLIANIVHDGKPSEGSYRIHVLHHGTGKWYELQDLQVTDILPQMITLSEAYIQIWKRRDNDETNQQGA
Method in brief: as §1

USP4 = target: T4, USP4 (UniProt Q13107)
T4 sequence (whole entry): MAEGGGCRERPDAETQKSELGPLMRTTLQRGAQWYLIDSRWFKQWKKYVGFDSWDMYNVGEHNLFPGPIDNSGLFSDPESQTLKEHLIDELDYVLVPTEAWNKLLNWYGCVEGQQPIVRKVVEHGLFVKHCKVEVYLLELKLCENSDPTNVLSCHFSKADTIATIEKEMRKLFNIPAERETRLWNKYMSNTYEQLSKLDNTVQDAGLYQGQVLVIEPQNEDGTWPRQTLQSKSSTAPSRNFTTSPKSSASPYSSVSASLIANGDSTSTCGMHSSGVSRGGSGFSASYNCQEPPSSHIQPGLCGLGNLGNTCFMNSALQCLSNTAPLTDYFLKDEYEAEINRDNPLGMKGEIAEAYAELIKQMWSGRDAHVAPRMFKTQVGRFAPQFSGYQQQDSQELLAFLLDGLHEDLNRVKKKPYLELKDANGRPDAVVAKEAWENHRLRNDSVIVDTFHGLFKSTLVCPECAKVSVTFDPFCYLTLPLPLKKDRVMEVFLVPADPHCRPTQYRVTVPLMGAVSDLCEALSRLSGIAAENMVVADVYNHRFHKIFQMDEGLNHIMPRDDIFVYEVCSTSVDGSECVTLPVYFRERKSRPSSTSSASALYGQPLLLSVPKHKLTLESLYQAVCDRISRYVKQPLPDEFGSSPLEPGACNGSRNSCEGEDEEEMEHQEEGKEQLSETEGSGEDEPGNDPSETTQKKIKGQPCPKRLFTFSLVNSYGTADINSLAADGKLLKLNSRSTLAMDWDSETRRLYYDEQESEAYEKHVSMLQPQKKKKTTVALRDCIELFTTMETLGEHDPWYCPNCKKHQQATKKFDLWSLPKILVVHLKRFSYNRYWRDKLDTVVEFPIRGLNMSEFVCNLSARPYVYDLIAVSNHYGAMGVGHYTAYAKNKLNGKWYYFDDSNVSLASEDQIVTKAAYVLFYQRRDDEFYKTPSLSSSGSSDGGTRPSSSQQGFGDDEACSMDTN
Method in brief: as §1

Measured: log2 ratio of Biotin-Ahx-Ub-VS probe labelling

Cl.O=C(CCl)NCCN1CCc2ccccc21
inactive: USP34 -0.536 | USP36 -0.231 | USP38 -0.723 | USP39 0.178 | USP4 -0.666
